Results on seven molecules are retold here after ChEMBL document CHEMBL1157539, “Thousands of chemical starting points for antimalarial lead identification” (Nature, 2010).

As usually defined, the Inhibition is the share of the control response that was lost under treatment. Low values mean a response near the control, high ones a response far below the control.

Structures are written as SMILES.

This assay concerns Plasmodium falciparum. Description: GSK_TCMDC: Inhibition of Plasmodium falciparum Dd2 in whole red blood cells, using parasite LDH activity as an index of growth. Test compounds present at 2uM. The class given is functional.
Molecule `CC[C@H]1CN2CC[C@@H]1C[C@H]2[C@H](O)c1cc(N2CCC(C(N)=O)CC2)nc2ccc(OC)cc12` yielded an Inhibition of 9%.

With `Cc1ccc(CC(C)NCC(O)c2cccc(C#N)c2)cc1` (configuration not stated), the Inhibition is given as 86%.

As for `CC[C@H]1CN2CC[C@H]1C[C@@H]2[C@H](O)c1ccnc2ccc(O)cc12`, the Inhibition is recorded as 0%.

Molecule `CN(C)c1cccc(NC(=O)N[C@H]2N=C(c3ccccc3)c3ccccc3N(CC(=O)N3CCCC3)C2=O)c1` gave an Inhibition of 98%.

Turning to `CC(C)CNCc1ccc(-c2ccc(CN(C(=O)Nc3ccccc3)C3CCN(Cc4ccccc4)CC3)cc2)cc1.O=C(O)C(F)(F)F`, the Inhibition came out at 61%.

On to `Br.CC(Cc1ccc(CSC(C)C)cc1)NCC(O)c1cccc(Cl)c1` (configuration not stated), for which the Inhibition was 98%.

`Cc1ccc(C[C@@H](C)NC[C@H](O)c2cccc(C(F)(F)F)c2)cc1.O=C(O)/C=C/C(=O)O`: the Inhibition is recorded as 79%.
